Screening data (PubChem)
CRFBP-R2 block: blocks CRF-induced signaling of the CRF-BP/CRF-R2 complex. inhibition, % at 11.8 µM. HEK293 CRF-R2/CRF-BP, CRF-induced calcium fluorescence. hit rate 0.59% among 350,000;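 active means inhibition of the ligand-induced calcium signal above about 50% at the single tested concentration, limit read from the data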
RTF Ca sens inh: cardiac RTF calcium desensitization. P19429+P45379. IANBD-labeled cardiac RTF, Ca2+ fluorescence. inhibition, % at 7.15 µM. hit rate 0.12% among 340,000;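 active means inhibition above the mean inhibition of all tested compounds plus 3 SD, cut at about 17% in these data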;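 further: assay run at fixed EC70 calcium of 1.6 mM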
CRFR2-BP ag: agonists of human CRF-binding protein/CRF-R2 receptor complex. HEK293 CRF-R2/CRF-BP, calcium dye fluorescence (FLIPR); percent of saturating CRF peptide response. activation, % at 13.2 µM. hit rate 0.46% among 350,000. AID 588473;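 active means activation of at least 50%, plus an integration ratio under a set limit after plate pattern correction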;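 further: plate controls were neutral control wells without compound for no effect and CRF at EC100 for full effect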
RTF Ca sens act: cardiac RTF calcium sensitization. AID 493008. IANBD-labeled TnC RTF fluorescence at EC20 calcium; 0% EC20 calcium, 100% full calcium. activation, % at 7.2 µM. hit rate 0.24% among 340,000. P19429+P45379;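 active means activation above the mean over all tested compounds plus 3 SD, cut at about 30% in these data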;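 further: rise in fluorescence read as greater calcium sensitivity of cardiac thin filaments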
IDE cell activ: IDE (human) activation, cell-based | AID 493087 | hit rate 0.073% among 340,000 | HEK cells, FAbeta-B cleavage, fluorescence polarization; 0% vehicle, 100% cell-free pure enzyme wells | activation, % at 5.96 µM | P14735;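 active means activation above the mean of all tested compounds plus 3 SD, set per screening campaign, cut at about 17% in these data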
IDE cell inh: cellular human IDE inhibition; P14735; HEK cells, FAbetaB cleavage, fluorescence polarization; inhibition, % at 5.59 µM; hit rate 0.41% among 320,000; AID 434962;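 active means percent inhibition above the average of all tested compounds plus 3 SD, set per screening campaign, cut at about 16% in these data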;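 further: IDE supplied by intact live HEK cells; FP after avidin binding of uncleaved biotin substrate so inhibition keeps polarization high; 0% = DMSO wells and 100% = 60 µM reference IDE inhibitor Ii1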
* marks the source's active call; other numbers are inactive results; . = no result given. Only some compounds are listed: those with a hit (about 1.5% of all), similar ones and a draw of the others.

SMILES | CRFBP-R2 block | RTF Ca sens inh | CRFR2-BP ag | RTF Ca sens act | IDE cell activ | IDE cell inh
CCN1/C(=C\C(C)=O)Sc2ccc(OC)cc21 | 1 | -6 | -1 | -3 | 3 | 1
COCCN(C(=O)COC(=O)Cc1cccc(OC)c1)c1c(N)n(CC(C)C)c(=O)[nH]c1=O | 6 | -9 | -1 | -6 | -1 | -2
COc1ccc(CNC(=O)[C@@H](NC(=O)C2CCN(S(=O)(=O)c3ccccc3)CC2)C(C)C)cc1 | 2 | -9 | 0 | 0 | 6 | 1
O=C(O)Cn1c2ccccc2c2ccccc21 | -8 | -6 | -3 | 2 | 2 | -4
CCc1nn(CCCC(=O)NC2CCCCC2C)c(=O)c2cc3occc3n12 (centres undefined) | 27 | . | -4 | . | . | .
O=C(NC(=S)Nc1ccc(F)cc1)c1ccc2c(c1)OCCO2 | -195 | -17 | 93* | -5 | 3 | 1
CC(NNC(=S)N1CCN(c2ccccn2)CC1)c1nccc2ccccc12 (centres undefined) | 8 | 0 | -2 | -1 | -9 | .
C/C(=N\OCC(=O)Nc1ccc(F)c(F)c1F)c1cc2ccccc2o1 | 54* | -21 | 4 | -4 | -2 | 1
Cc1ccc(C)c(NC(=O)c2ccccc2O)c1 | 25 | -11 | 62* | -7 | 3 | -1
CCOC(=O)c1nnn(-c2nonc2N)c1CN(C)C1CCCCC1 | 60* | -5 | -2 | -1 | -4 | -4
O=C1/C(=C/c2ccccc2)Oc2cc(OC(=O)N3CCOCC3)ccc21 | 4 | -6 | 1 | -13 | -3 | 0
COc1ccccc1OCCNC(=O)CN1C(=O)NC2(CCCC2)C1=O | -5 | -10 | 0 | -5 | -1 | .
COCCn1c(=NC(=O)/C=C/c2ccccc2)sc2cc(NC(C)=O)ccc21 | 15 | -35 | -1 | 33* | 2 | -1
C[C@H](CO)N1C[C@H](C)[C@H](CN(C)S(=O)(=O)c2ccc(F)cc2)Oc2ncc(Br)cc2C1=O | -5 | . | -1 | . | . | .
CC1(C)CC(=O)C2=C(C1)Nc1ccccc1S2 | 6 | -12 | 2 | 4 | 4 | 8
Cc1cc(C)n(-c2ccc(C(=O)Oc3ccc4c(c3)OCO4)cc2)n1 | 73* | -15 | -1 | 2 | -1 | 4
Clc1ccc(-c2nnnn2-c2ccc(Cl)cc2)cc1 | 28 | . | -8 | . | . | 4
CC(=O)c1sc2nc(-c3cccs3)cc(C(F)(F)F)c2c1N | -54 | -26 | 113* | 17 | -14 | 3
COc1cc(NC(=O)N2CCNC2=O)cc(C(=O)Nc2cccc(C(F)(F)F)c2)c1 | -10 | -5 | 2 | 1 | 38* | 2
O=C(O)c1cnc(-c2ccccc2)nc1Sc1ccc(Cl)cc1 | 55* | -1 | -3 | 3 | 1 | 6
CCOc1ccccc1C(=O)OCC(=O)NCC1CCCO1 (centres undefined) | 108* | -2 | 1 | 4 | 3 | -1
Cc1occc1C(=O)NNC(=S)NC(=O)COc1ccc(Cl)cc1Cl | -251 | 1 | 230* | 3 | -6 | 2
COc1cccc(NC(=O)CSc2nnc(CN3CCOCC3)n2C)c1 | 10 | -3 | 1 | 2 | -15 | 12
COc1ccc(C(C(=O)NC2CCCC2)N(C(=O)c2ccoc2C)c2cc(C)cc(C)c2)cc1 (centres undefined) | 83* | 5 | 0 | 0 | 4 | -4
COc1ccc(C(=O)Nn2c(SCC(=O)NC3CCCCC3)nc3ccccc3c2=O)cc1 | 75* | -1 | 8 | 6 | 4 | 4
SMILES | CRFBP-R2 block | RTF Ca sens inh | CRFR2-BP ag | RTF Ca sens act | IDE cell activ | IDE cell inh
CNC[C@@H](CC1CCCCC1)NC[C@H](CC(C)C)NCCc1cccc(C(F)(F)F)c1 | -47 | -6 | 18 | 4 | 21* | 3
CCCc1nnc(SCC(=O)Nc2nc(C)cs2)n1CCOC | 6 | 3 | 0 | -5 | 8 | 0
COc1ccc(/C(O)=C/c2nc3ccccc3n(-c3ccccc3)c2=O)cc1 | -41 | -8 | 132* | 14 | 0 | -7
CCOc1ccc(S(=O)(=O)N2CCN(S(=O)(=O)c3ccc(C(C)=O)cc3)CC2)cc1 | 2 | -11 | -1 | -6 | 0 | 3
Cc1cc(=O)oc(C)c1C(=O)Nc1ccc2nsnc2c1 | -4 | 6 | 1 | 3 | -5 | 5
CCN1/C(=C/c2ccc3cc(C)cc(C)c3[n+]2CC)Sc2cc(C)ccc21 | -206 | -139 | 182* | 66* | -186 | .
